# Measurements from article PMC7862700, “An all-to-all approach to the identification of sequence-specific readers for epigenetic DNA modifications on cytosine”.
# Tests used:
# Assay in all cases: DAPPL (digital affinity profiling via proximity ligation, sequencing); 10 mM Tris-HCl pH 7.5, 50 mM NaCl, 1 mM DTT, 4% glycerol, room temperature, 30 min; GST-TFs on glutathione beads, 16-mer random dsDNA library, 0.1% formaldehyde crosslink after washing; high values mean tight binding
# FLI1 = biological target: T1, FLI1 (Homo sapiens, UniProt Q01543 1-452); conditions: protein: recombinant; tags: N-terminal GST; dsDNA, one strand shown
# T1 sequence: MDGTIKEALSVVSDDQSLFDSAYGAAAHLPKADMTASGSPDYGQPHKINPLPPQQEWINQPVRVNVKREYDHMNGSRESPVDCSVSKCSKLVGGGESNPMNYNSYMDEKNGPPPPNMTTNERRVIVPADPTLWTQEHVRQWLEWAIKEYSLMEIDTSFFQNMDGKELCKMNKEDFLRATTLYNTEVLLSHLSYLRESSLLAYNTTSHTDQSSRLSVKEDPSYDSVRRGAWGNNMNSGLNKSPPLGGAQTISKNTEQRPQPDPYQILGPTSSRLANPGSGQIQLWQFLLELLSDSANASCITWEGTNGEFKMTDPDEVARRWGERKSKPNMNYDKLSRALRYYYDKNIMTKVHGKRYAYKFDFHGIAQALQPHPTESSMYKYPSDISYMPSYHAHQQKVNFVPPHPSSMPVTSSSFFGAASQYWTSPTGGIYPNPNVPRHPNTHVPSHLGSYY
# Outline: (§1)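 Binding signal is given per hexamer as its read frequency for a factor divided by its frequency in the tag-only sample. GST-fused human transcription factors were expressed in yeast, captured on glutathione beads, barcoded with DNA and pooled with that sample, then incubated with 200 nmole of a 16-mer random double-stranded DNA library in Tris/NaCl/DTT/glycerol buffer for 30 min at room temperature. The pools were then washed, crosslinked, proximity-ligated, amplified by PCR and sequenced on an Illumina NextSeq500.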
# ELK1 = biological target: T2, ELK1 (Homo sapiens, UniProt P19419 1-428); conditions: protein: recombinant; tags: N-terminal GST; dsDNA, one strand shown
# T2 sequence: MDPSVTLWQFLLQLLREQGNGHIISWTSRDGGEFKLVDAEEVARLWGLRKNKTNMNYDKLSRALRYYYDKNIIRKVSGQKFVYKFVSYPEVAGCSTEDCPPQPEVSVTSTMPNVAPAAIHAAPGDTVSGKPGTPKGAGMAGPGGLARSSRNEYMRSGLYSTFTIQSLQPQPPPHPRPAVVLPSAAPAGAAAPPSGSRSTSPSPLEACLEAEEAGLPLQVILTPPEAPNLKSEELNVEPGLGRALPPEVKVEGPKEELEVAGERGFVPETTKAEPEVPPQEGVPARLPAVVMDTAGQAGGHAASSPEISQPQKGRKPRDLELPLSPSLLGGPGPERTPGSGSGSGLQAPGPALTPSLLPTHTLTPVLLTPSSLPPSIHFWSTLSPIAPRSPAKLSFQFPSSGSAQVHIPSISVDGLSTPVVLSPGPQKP
# Outline: as §1
# GABPA = biological target: T3, GABPA (Homo sapiens, UniProt Q06546 1-454); conditions: protein: recombinant; tags: N-terminal GST; dsDNA, one strand shown
# T3 sequence: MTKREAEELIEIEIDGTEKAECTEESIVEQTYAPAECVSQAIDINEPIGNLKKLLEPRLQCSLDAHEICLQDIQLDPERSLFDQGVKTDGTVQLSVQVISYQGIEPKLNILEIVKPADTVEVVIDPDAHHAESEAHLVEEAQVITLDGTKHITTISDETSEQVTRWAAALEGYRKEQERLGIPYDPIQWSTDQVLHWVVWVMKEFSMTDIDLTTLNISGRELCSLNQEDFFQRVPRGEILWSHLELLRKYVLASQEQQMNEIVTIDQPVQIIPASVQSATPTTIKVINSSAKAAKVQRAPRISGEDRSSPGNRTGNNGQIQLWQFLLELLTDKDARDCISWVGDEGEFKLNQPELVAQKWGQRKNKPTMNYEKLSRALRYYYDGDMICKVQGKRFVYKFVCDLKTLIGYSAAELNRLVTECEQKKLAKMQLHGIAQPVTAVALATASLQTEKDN
# Outline: as §1
# ERG = biological target: T4, ERG (Homo sapiens, UniProt P11308 1-479); conditions: protein: recombinant; tags: N-terminal GST; dsDNA, one strand shown
# T4 sequence: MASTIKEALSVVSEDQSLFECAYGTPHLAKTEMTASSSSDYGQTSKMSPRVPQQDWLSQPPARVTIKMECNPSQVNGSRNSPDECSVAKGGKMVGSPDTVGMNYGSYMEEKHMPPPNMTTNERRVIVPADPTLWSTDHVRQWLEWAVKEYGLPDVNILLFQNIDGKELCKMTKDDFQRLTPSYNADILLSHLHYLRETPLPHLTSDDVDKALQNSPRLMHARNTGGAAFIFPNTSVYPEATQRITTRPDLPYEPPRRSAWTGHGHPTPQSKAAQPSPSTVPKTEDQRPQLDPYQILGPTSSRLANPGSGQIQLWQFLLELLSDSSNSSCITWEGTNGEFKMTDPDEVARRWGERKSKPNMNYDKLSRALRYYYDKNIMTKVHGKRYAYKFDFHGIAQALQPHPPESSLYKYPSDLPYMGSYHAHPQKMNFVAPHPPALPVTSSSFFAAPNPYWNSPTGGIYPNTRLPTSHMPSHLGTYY
# Outline: as §1
# ELF1 = ELF1 (Homo sapiens, UniProt P32519 1-619); conditions: protein: recombinant; tags: N-terminal GST; dsDNA, one strand shown
# Outline: as §1
# EHF = biological target: T5, EHF (Homo sapiens, UniProt Q9NZC4 1-300); conditions: protein: recombinant; tags: N-terminal GST; dsDNA, one strand shown
# T5 sequence: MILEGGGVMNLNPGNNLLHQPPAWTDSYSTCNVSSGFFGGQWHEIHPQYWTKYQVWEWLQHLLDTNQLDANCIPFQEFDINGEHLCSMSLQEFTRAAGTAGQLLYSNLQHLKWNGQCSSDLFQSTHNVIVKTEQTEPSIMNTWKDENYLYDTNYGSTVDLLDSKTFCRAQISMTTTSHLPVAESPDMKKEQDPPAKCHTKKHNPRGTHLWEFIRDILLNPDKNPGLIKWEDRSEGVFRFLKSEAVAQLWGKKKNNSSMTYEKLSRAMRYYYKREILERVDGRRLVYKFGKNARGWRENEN
# Outline: as §1
# SPI1 = SPI1 (Homo sapiens, UniProt P17947 1-270); conditions: protein: recombinant; tags: N-terminal GST; dsDNA, one strand shown
# Outline: as §1
# SPIB = SPIB (Homo sapiens, UniProt Q01892 1-262); conditions: protein: recombinant; tags: N-terminal GST; dsDNA, one strand shown
# Outline: as §1
# ELK3 = biological target: T6, ELK3 (Homo sapiens, UniProt P41970 1-407); conditions: protein: recombinant; tags: N-terminal GST; dsDNA, one strand shown
# T6 sequence: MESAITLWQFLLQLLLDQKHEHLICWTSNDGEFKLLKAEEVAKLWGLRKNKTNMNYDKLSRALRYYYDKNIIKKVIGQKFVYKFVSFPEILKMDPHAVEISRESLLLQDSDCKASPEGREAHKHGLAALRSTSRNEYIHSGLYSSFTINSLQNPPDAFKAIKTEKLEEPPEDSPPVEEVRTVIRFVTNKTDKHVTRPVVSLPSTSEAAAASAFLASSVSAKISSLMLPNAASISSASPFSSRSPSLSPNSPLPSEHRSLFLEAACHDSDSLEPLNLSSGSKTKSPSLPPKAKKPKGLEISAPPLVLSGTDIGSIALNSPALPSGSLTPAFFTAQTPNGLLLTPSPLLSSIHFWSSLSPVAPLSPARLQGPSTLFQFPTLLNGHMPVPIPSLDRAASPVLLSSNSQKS
# Outline: as §1
# FEV = biological target: T7, FEV (Homo sapiens, UniProt Q99581 1-238); conditions: protein: recombinant; tags: N-terminal GST; dsDNA, one strand shown
# T7 sequence: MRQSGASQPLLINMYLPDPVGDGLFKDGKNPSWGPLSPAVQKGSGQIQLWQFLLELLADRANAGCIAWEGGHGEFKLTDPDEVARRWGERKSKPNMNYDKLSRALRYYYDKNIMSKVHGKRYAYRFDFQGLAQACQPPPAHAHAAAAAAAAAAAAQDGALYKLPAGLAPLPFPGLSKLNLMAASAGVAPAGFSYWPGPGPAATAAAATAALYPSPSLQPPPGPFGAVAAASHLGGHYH
# Outline: as §1
# ETV5 = ETV5 (Homo sapiens, UniProt P41161 1-510); conditions: protein: recombinant; tags: N-terminal GST; dsDNA, one strand shown
# Outline: as §1
# HSF1 = HSF1 (Homo sapiens, UniProt Q00613 1-529); conditions: protein: recombinant; tags: N-terminal GST; chain copies: 3; dsDNA, one strand shown
# Outline: as §1
# SPIC = biological target: T8, SPIC (Homo sapiens, UniProt Q8N5J4 1-248); conditions: protein: recombinant; tags: N-terminal GST; dsDNA, one strand shown
# T8 sequence: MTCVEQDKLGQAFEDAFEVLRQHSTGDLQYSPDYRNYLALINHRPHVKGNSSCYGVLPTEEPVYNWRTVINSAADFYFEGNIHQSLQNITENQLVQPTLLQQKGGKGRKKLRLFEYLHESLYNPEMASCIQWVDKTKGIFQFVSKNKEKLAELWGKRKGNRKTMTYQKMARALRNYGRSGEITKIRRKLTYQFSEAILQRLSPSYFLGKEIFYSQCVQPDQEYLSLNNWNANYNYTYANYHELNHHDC
# Outline: as §1
# ELF4 = ELF4 (Homo sapiens, UniProt Q99607 1-663); conditions: protein: recombinant; tags: N-terminal GST; dsDNA, one strand shown
# Outline: as §1
# ELK4 = biological target: T9, ELK4 (Homo sapiens, UniProt P28324-2 1-405); conditions: protein: recombinant; tags: N-terminal GST; dsDNA, one strand shown
# T9 sequence: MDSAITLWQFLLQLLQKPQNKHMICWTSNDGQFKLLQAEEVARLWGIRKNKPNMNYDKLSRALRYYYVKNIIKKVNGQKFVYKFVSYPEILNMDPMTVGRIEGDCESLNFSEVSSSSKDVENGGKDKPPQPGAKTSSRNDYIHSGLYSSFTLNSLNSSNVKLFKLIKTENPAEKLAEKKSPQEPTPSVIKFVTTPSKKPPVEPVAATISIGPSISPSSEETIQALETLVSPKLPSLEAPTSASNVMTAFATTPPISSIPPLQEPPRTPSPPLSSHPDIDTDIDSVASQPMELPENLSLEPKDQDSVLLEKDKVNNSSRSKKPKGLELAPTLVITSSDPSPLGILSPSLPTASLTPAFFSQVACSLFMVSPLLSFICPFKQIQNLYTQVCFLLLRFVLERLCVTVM
# Outline: as §1
# ETV2 = biological target: T10, ETV2 (Homo sapiens, UniProt O00321 1-342); conditions: protein: recombinant; tags: N-terminal GST; dsDNA, one strand shown
# T10 sequence: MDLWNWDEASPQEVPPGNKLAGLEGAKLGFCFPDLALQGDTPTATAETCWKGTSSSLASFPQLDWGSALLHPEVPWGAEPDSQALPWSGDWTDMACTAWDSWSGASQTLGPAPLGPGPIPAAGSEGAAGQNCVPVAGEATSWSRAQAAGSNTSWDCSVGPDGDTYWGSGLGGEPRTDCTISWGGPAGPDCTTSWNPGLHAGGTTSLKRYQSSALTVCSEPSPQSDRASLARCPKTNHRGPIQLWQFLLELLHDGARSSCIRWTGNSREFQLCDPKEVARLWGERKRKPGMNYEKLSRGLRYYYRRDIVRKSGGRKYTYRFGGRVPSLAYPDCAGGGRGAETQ
# Outline: as §1
# ELF3 = biological target: T11, ELF3 (Homo sapiens, UniProt P78545 1-371); conditions: protein: recombinant; tags: N-terminal GST; dsDNA, one strand shown
# T11 sequence: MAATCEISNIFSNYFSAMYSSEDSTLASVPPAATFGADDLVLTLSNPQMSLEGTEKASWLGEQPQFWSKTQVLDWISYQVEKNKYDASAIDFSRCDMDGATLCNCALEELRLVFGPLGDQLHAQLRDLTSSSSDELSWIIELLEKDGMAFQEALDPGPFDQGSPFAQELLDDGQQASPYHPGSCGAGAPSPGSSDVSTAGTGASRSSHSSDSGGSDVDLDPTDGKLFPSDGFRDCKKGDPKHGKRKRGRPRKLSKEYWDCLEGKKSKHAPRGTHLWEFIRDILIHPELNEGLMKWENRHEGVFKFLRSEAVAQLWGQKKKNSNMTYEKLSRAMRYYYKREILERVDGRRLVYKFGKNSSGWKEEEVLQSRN
# Outline: as §1
# CRX = CRX (Homo sapiens, UniProt O43186 1-299); conditions: protein: recombinant; tags: N-terminal GST; dsDNA, one strand shown
# Outline: as §1
# ETV1 = ETV1 (Homo sapiens, UniProt P50549 1-477); conditions: protein: recombinant; tags: N-terminal GST; dsDNA, one strand shown
# Outline: as §1
# Sequence of ETV1 (P50549 whole entry): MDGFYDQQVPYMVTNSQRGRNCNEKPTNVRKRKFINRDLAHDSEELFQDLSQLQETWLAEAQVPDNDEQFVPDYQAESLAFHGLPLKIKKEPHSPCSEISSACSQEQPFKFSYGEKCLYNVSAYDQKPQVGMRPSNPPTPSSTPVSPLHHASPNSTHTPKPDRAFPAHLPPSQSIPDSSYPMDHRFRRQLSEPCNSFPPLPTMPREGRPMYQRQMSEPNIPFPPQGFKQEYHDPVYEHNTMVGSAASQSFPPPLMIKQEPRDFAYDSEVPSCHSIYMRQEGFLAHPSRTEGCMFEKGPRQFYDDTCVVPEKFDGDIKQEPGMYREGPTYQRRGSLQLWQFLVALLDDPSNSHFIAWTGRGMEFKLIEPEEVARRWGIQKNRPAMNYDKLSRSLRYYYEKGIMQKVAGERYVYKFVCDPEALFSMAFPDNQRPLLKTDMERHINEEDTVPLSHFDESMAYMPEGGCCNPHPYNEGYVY
# Sequence of ETV5 (P41161 whole entry): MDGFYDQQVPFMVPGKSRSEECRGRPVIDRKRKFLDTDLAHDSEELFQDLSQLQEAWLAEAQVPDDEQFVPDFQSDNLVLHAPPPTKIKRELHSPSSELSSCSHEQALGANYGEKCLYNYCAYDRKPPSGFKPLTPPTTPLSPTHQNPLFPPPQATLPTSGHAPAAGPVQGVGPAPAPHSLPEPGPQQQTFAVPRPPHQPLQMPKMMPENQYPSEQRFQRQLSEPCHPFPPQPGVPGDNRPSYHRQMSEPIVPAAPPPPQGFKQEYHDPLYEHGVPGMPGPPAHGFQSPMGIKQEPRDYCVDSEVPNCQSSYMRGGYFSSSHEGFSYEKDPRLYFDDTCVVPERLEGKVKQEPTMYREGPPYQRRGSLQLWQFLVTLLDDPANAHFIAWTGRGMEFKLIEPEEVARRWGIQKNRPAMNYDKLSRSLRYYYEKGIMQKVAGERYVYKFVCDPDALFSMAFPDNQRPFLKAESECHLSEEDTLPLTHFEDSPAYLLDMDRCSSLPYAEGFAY
# Sequence of ELF1 (P32519 whole entry): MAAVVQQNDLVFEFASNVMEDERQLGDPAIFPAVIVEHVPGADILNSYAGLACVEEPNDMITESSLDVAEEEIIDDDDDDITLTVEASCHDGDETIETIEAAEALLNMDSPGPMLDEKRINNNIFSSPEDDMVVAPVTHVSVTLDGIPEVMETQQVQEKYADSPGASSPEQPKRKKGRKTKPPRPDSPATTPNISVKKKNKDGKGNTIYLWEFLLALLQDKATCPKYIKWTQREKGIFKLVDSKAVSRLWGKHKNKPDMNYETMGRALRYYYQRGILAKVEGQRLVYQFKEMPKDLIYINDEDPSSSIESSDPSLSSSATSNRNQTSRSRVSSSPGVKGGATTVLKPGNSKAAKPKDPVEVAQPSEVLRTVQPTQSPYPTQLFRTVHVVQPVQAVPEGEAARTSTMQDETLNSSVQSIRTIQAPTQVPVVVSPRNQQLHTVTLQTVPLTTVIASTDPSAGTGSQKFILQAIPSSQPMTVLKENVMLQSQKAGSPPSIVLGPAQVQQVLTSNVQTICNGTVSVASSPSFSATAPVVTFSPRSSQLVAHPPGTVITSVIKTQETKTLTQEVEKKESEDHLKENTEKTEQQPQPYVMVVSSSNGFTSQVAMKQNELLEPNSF
# Sequence of HSF1 (Q00613 whole entry): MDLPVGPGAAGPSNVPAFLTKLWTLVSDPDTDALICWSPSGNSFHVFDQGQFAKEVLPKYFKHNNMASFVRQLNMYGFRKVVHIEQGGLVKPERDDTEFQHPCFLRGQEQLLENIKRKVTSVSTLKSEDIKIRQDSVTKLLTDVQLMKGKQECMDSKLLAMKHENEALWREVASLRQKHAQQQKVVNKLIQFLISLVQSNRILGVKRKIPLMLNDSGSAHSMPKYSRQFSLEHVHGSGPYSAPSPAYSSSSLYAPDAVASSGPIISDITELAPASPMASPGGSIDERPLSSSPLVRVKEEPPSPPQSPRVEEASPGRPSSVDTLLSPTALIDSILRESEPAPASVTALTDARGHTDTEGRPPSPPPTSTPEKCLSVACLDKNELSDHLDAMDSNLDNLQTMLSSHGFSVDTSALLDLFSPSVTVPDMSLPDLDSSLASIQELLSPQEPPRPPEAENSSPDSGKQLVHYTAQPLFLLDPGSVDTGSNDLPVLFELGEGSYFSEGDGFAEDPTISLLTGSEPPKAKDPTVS
# Sequence of SPIB (Q01892 whole entry): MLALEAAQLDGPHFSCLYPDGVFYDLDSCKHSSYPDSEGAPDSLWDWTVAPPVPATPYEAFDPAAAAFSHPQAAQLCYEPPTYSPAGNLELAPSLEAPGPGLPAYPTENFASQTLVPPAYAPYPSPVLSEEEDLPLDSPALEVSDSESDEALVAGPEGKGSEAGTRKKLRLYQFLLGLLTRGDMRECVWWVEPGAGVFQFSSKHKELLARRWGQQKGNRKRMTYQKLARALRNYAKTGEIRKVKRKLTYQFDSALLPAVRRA
# Sequence of ELF4 (Q99607 whole entry): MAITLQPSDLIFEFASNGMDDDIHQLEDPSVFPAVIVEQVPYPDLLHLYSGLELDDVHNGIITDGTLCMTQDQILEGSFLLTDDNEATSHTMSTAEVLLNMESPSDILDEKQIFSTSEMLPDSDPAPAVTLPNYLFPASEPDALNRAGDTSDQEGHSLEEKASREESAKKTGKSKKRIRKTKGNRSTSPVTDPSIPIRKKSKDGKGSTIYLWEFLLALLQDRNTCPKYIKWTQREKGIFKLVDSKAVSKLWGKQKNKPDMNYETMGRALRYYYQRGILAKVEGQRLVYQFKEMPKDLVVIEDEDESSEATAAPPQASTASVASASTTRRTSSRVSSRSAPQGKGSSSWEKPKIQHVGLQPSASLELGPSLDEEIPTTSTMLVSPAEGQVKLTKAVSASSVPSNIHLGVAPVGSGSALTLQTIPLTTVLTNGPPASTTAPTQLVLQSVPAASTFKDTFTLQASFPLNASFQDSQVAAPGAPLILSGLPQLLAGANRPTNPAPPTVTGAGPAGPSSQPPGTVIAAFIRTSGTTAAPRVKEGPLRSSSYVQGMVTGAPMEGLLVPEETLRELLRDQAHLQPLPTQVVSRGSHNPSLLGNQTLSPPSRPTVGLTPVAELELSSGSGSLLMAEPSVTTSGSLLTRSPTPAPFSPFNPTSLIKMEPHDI
# Sequence of CRX (O43186 whole entry): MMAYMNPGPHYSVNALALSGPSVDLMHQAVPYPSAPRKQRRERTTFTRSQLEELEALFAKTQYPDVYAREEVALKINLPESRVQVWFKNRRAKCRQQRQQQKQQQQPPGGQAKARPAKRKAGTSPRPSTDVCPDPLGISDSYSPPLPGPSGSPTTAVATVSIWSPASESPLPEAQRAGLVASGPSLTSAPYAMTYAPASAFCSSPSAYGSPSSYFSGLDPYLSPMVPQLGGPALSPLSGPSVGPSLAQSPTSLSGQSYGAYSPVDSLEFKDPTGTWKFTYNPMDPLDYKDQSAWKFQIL
sequence,measurement,setting,value
AATCTT,binding signal,FLI1,"1.36 fold enrichment (6-mer frequency, TF over GST control)"
same,binding signal,ELK1,"1.24 fold enrichment (6-mer frequency, TF over GST control)"
same,binding signal,GABPA,"1.28 fold enrichment (6-mer frequency, TF over GST control)"
same,binding signal,ERG,"1.32 fold enrichment (6-mer frequency, TF over GST control)"
same,binding signal,ELF1,"1.29 fold enrichment (6-mer frequency, TF over GST control)"
same,binding signal,EHF,"1.29 fold enrichment (6-mer frequency, TF over GST control)"
same,binding signal,SPI1,"1.26 fold enrichment (6-mer frequency, TF over GST control)"
same,binding signal,SPIB,"1.29 fold enrichment (6-mer frequency, TF over GST control)"
same,binding signal,ELK3,"1.44 fold enrichment (6-mer frequency, TF over GST control)"
same,binding signal,FEV,"1.29 fold enrichment (6-mer frequency, TF over GST control)"
same,binding signal,ETV5,"1.35 fold enrichment (6-mer frequency, TF over GST control)"
same,binding signal,HSF1,"2.17 fold enrichment (6-mer frequency, TF over GST control)"
same,binding signal,SPIC,"1.38 fold enrichment (6-mer frequency, TF over GST control)"
same,binding signal,ELF4,"1.31 fold enrichment (6-mer frequency, TF over GST control)"
same,binding signal,ELK4,"1.36 fold enrichment (6-mer frequency, TF over GST control)"
same,binding signal,ETV2,"1.38 fold enrichment (6-mer frequency, TF over GST control)"
same,binding signal,ELF3,"1.4 fold enrichment (6-mer frequency, TF over GST control)"
same,binding signal,CRX,"2.54 fold enrichment (6-mer frequency, TF over GST control)"
same,binding signal,ETV1,"1.39 fold enrichment (6-mer frequency, TF over GST control)"
